From PubChem BioAssay AID1159580 (chemical genetic matrix, 2015)
Hit rate of the full screen: of about 5,500 compounds, about 2,000 (36%) were called active. Inconclusive results (about 18%) are left out. Rule as the data show it: active = normalized growth mostly below about 0.91 (no sharp cut-off); inconclusive = no clear call, values can overlap the other calls; inactive = mostly above about 0.92. The list shows a part of the results.

Assay: chemical genetic growth profiling, strain panel (AID 1159580);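 also: tested at 20 µM; growth read once vehicle control cultures reached saturation at 30 °C; 1 = growth at the plate median or of vehicle wells; lower values mean less growth of the strain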
Conditions: S. cerevisiae deletion strains, growth OD

Measured: normalized growth

O=C(O)CCCN1C(=O)c2cccc3cccc(c23)C1=O
inactive: locus YAL021C, strain ccr4, hits give low values 0.983 | locus YAL026C, strain drs2, hits give low values 1.02 | locus YAL030W, strain snc1, hits give low values 1.01 | locus YBL061C, strain skt5, hits give low values 1.01 | locus YBR009C, strain hhf1, hits give low values 1.02 | locus YBR023C, strain chs3, hits give low values 1.01 | locus YBR171W, strain sec66, hits give low values 1.01 | locus YBR231C, strain swc5, hits give low values 1.01 | locus YBR279W, strain paf1, hits give low values 1.01 | locus YCL011C, strain gbp2, hits give low values 1.02 | locus YCL016C, strain dcc1, hits give low values 1.02 | locus YCL061C, strain MRC1, hits give low values 1.02 | locus YCL069W, strain vba3, hits give low values 1.02 | locus YCR088W, strain abp1, hits give low values 1.02 | locus YDL005C, strain med2, hits give low values 1 | locus YDL040C, strain nat1, hits give low values 1 | locus YDR001C, strain nth1, hits give low values 1.01 | locus YDR069C, strain doa4, hits give low values 1.02 | locus YDR137W, strain rgp1, hits give low values 1.01 | locus YDR159W, strain sac3, hits give low values 1.01 | locus YDR195W, strain ref2 1.05 | locus YDR297W, strain sur2, hits give low values 1.01 | locus YDR334W, strain swr1, hits give low values 1.02 | locus YDR335W, strain msn5, hits give low values 1.01 | locus YDR392W, strain spt3, hits give low values 0.882 | locus YEL003W, strain gim4, hits give low values 1.01 | locus YEL037C, strain rad23, hits give low values 1.01 | locus YEL061C, strain CIN8 (second series), hits give low values 1.01 | locus YER015W, strain faa2, hits give low values 1.01 | locus YER016W, strain bim1, hits give low values 1.02 | locus YER111C, strain swi4, hits give low values 1.01 | locus YER155C, strain BEM2 (second series), hits give low values 1 | locus YFR010W, strain ubp6, hits give low values 1.01 | locus YGL167C, strain pmr1, hits give low values 1.01 | locus YGL173C, strain kem1, hits give low values 1.02 | locus YGL227W, strain vid30, hits give low values 1.02 | locus YGL240W, strain doc1, hits give low values 1 | locus YGL253W, strain hxk2, hits give low values 1.02 | locus YHR013C, strain ard1, hits give low values 0.97 | locus YHR027C, strain rpn1, hits give low values 1.02 | locus YHR030C, strain SLT2, hits give low values 1 | locus YHR079C, strain IRE1, hits give low values 0.998 | locus YHR142W, strain chs7, hits give low values 0.991 | locus YJL092W, strain hpr5, hits give low values 1.01 | locus YJL095W, strain BCK1 (second series), hits give low values 1.01 | locus YJL095W, strain BCK1, hits give low values 0.998 | locus YJL115W, strain asf1, hits give low values 1.02 | locus YJL129C, strain trk1, hits give low values 1.02 | locus YJL154C, strain vps35, hits give low values 1.01 | locus YJL164C, strain tpk1, hits give low values 0.992 | locus YJL166W, strain qcr8, hits give low values 1.01 | locus YJL187C, strain SWE1, hits give low values 1.01 | locus YJR066W, strain TOR1, hits give low values 0.963 | locus YKL160W, strain elf1, hits give low values 0.988 | locus YKR026C, strain gcn3, hits give low values 1.02 | locus YKR091W, strain srl3, hits give low values 1.01 | locus YLL001W, strain dnm1, hits give low values 1.03 | locus YLL026W, hits give low values 1.01 | locus YLL041C, strain sdh2, hits give low values 1.01 | locus YLR027C, strain aat2, hits give low values 1.01 | locus YLR113W, strain HOG1, hits give low values 1.03 | locus YLR221C, strain rsa3, hits give low values 0.996 | locus YLR258W, strain gsy2, hits give low values 1.02 | locus YLR262C, strain YPT6 (second series), hits give low values 0.983 | locus YLR320W, strain mms22, hits give low values 0.986 | locus YLR342W, strain FKS1, hits give low values 1.02 | locus YLR357W, strain rsc2, hits give low values 1.04 | locus YLR370C, strain arc18, hits give low values 1.02 | locus YLR384C, strain iki3, hits give low values 1.01 | locus YML120C, strain ndi1, hits give low values 1 | locus YMR058W, strain fet3, hits give low values 1.02 | locus YMR125W, strain sto1, hits give low values 1.03 | locus YMR129W, hits give low values 1.02 | locus YMR205C, strain PFK2, hits give low values 1.03 | locus YMR231W, strain pep5, hits give low values 1.01 | locus YNL071W, strain lat1, hits give low values 0.994 | locus YNL183C, strain NPR1, hits give low values 0.931 | locus YNL209W, strain ssb2, hits give low values 1.01 | locus YNL248C, strain rpa49, hits give low values 0.98 | locus YNL322C, strain KRE1 (second series), hits give low values 1.02 | locus YNR049C, strain mso1, hits give low values 1.01 | locus YOR001W, strain rrp6, hits give low values 0.976 | locus YOR070C, strain gyp1, hits give low values 1.01 | locus YOR080W, strain dia2, hits give low values 1.02 | locus YOR083W, strain WHI5, hits give low values 0.995 | locus YOR106W, strain vam3, hits give low values 1.01 | locus YOR231W, strain MKK1, hits give low values 1.02 | locus YOR265W, strain rbl2, hits give low values 1.01 | locus YOR270C, strain vph1, hits give low values 0.999 | locus YOR290C, strain snf2, hits give low values 1 | locus YPL051W, strain arl3, hits give low values 0.982 | locus YPL078C, strain atp4, hits give low values 0.997 | locus YPL106C, strain sse1, hits give low values 1.01 | locus YPL240C, strain hsp82, hits give low values 1.02 | locus YPL256C, strain CLN2, hits give low values 1.03
